Reference: PubChem BioAssay AID1159580 (chemical genetic matrix, 2015)
Out of some 5,500 compounds screened, about 2,000 (36%) were called active. Roughly 18% stayed inconclusive and do not appear here. Rule as the data show it: active = normalized growth mostly below about 0.91 (no sharp cut-off); inconclusive = no clear call, values can overlap the other calls; inactive = mostly above about 0.92. The list shows a part of the results.

Experiment: chemical genetic growth profiling, strain panel (AID 1159580);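 also: tested at 20 µM; growth read once vehicle control cultures reached saturation at 30 °C; 1 = growth at the plate median or of vehicle wells; lower values mean less growth of the strain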
Settings: growth OD
[1] = S. cerevisiae deletion strains, locus YAL013W, strain DEP1, active compounds read low
[2] = S. cerevisiae deletion strains, locus YBR229C, strain ROT2, active compounds read low
[3] = S. cerevisiae deletion strains, locus YDL101C, strain DUN1, active compounds read low
[4] = S. cerevisiae deletion strains, locus YDR150W, strain NUM1, active compounds read low
[5] = S. cerevisiae deletion strains, locus YEL061C, strain CIN8, active compounds read low
[6] = S. cerevisiae deletion strains, locus YGR078C, strain PAC10, active compounds read low
[7] = S. cerevisiae deletion strains, locus YGR229C, strain SMI1, active compounds read low
[8] = S. cerevisiae deletion strains, locus YHR030C, strain SLT2, active compounds read low
[9] = S. cerevisiae deletion strains, locus YHR087W, strain rtc3, active compounds read low
[10] = S. cerevisiae deletion strains, locus YJL187C, strain SWE1, active compounds read low
[11] = S. cerevisiae deletion strains, locus YJR043C, strain POL32, active compounds read low
[12] = S. cerevisiae deletion strains, locus YJR075W, strain HOC1, active compounds read low
[13] = S. cerevisiae deletion strains, locus YKL190W, strain CNB1, active compounds read low
[14] = S. cerevisiae deletion strains, locus YLR039C, strain RIC1, active compounds read low
[15] = S. cerevisiae deletion strains, locus YLR058C, strain SHM2 (second series), active compounds read low
[16] = S. cerevisiae deletion strains, locus YLR085C, strain ARP6, active compounds read low
[17] = S. cerevisiae deletion strains, locus YLR262C, strain YPT6, active compounds read low
[18] = S. cerevisiae deletion strains, locus YML094W, strain GIM5, active compounds read low
[19] = S. cerevisiae deletion strains, locus YMR219W, strain ESC1, active compounds read low
[20] = S. cerevisiae deletion strains, locus YMR263W, strain SAP30, active compounds read low
[21] = S. cerevisiae deletion strains, locus YNL153C, strain GIM3, active compounds read low
[22] = S. cerevisiae deletion strains, locus YNL298W, strain CLA4 (second series), active compounds read low
[23] = S. cerevisiae deletion strains, locus YNL322C, strain KRE1, active compounds read low
[24] = S. cerevisiae deletion strains, locus YNR030W, strain Alg12, active compounds read low
[25] = S. cerevisiae deletion strains, locus YPL055C, strain LGE1, active compounds read low
[26] = S. cerevisiae deletion strains, locus YPL241C, strain CIN2, active compounds read low
[27] = S. cerevisiae deletion strains, locus YPR135W, strain CTF4, active compounds read low
[28] = S. cerevisiae strains, strain wild type, active compounds read low

Measured: normalized growth

O=C(Nc1ccccc1)N1CCN(C(c2ccccc2)c2ccccc2)CC1
inactive: [1] 0.988 | [2] 0.992 | [3] 0.994 | S. cerevisiae deletion strains, locus YDL134C, strain PPH21, active compounds read low 1.01 | [4] 1 | [5] 0.997 | [6] 1 | [7] 1 | [8] 0.963 | [9] 0.993 | [10] 1.01 | [11] 0.978 | [12] 1.02 | [13] 0.989 | [14] 0.992 | [15] 0.991 | [16] 1.06 | [17] 0.985 | [18] 1.04 | [19] 1.01 | [20] 0.989 | [21] 0.994 | [22] 0.966 | [23] 1 | [24] 0.986 | [25] 1.08 | [26] 1.03 | [27] 0.902 | [28] 0.973

O=C1C(c2ccc(Br)cc2)=C(O)c2ccccc21
inactive: [1] 0.981 | [3] 0.953 | [4] 0.958 | [5] 0.99 | [7] 0.952 | [8] 0.849 | [11] 0.978 | [13] 0.983 | [14] 0.974 | [16] 0.982 | [17] 0.957 | [18] 0.983 | [20] 1.02 | [21] 0.966 | [22] 0.994 | [24] 0.989 | S. cerevisiae deletion strains, locus YOL006C, strain TOP1, active compounds read low 1.01 | [25] 0.928 | [26] 1.03 | [27] 0.942 | [28] 0.979
active: [2] 0.912 | [6] 0.915 | [9] 0.868 | [10] 0.913 | [12] 0.851 | [15] 0.893 | [19] 0.896 | [23] 0.938
